Results filed as inconclusive are left out. Values without a mark were called inactive. Calls of active or inactive are those of the source. Calls follow the shape of the dose curve; as a rule, active = well fitted cell-killing curve with a large enough effect; inconclusive = small, poorly fitted or top-dose-only effect, or effect the other way; inactive = no such curve, though single readings can be large or run the other way.
Key:
[1] = Quantitative High-Throughput drug screen in 47 multiple myeloma cell lines against the NCATS MIPE library collection: LP1_DSMZ cell viability assay (AID 1918982); conditions: LP1 myeloma viability, CellTiter-Glo ATP luminescence, 48 h; series mostly up to 45.8 µM; also: nearly all actives have a fitted effect of over 35% in size; also: potency is read from the fitted curve at half-maximal effect
Outline: (§1)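 500 cells/well per myeloma line exposed to pinned MIPE 4.0 compounds for 48 h at 37 °C, 5% CO2. Viability read as ATP by CellTiter-Glo luminescence, normalised to DMSO-only (100%) and media-only (0%) wells.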

[2] = Quantitative High-Throughput drug screen in 47 multiple myeloma cell lines against the NCATS MIPE library collection: KMS28PE_JCRB cell viability assay (AID 1918983); conditions: KMS28PE multiple myeloma viability, CellTiter-Glo ATP, 48 h; series mostly up to 45.8 µM; also: nearly all actives have a fitted effect of over 35% in size; also: potency is read from the fitted curve at half-maximal effect
Outline: as §1

[3] = Quantitative High-Throughput drug screen in 47 multiple myeloma cell lines against the NCATS MIPE library collection: L363_DSMZ cell viability assay (AID 1918984); conditions: L363 myeloma viability, CellTiter-Glo ATP luminescence, 48 h; series mostly up to 45.8 µM; also: nearly all actives have a fitted effect of over 40% in size; also: potency is read from the fitted curve at half-maximal effect
Outline: as §1

[4] = Quantitative High-Throughput drug screen in 47 multiple myeloma cell lines against the NCATS MIPE library collection: KMS34_JCRB cell viability assay (AID 1918985); conditions: KMS34 myeloma viability, CellTiter-Glo ATP luminescence, 48 h; series mostly up to 45.8 µM; also: nearly all actives have a fitted effect of over 40% in size; also: potency is read from the fitted curve at half-maximal effect
Outline: as §1

[5] = Quantitative High-Throughput drug screen in 47 multiple myeloma cell lines against the NCATS MIPE library collection: OCIMY7_PLB cell viability assay (AID 1918987); conditions: OCI-MY7 myeloma viability, CellTiter-Glo ATP, 48 h; series mostly up to 45.8 µM; also: nearly all actives have a fitted effect of over 65% in size; also: potency is read from the fitted curve at half-maximal effect
Outline: as §1

[6] = Quantitative High-Throughput drug screen in 47 multiple myeloma cell lines against the NCATS MIPE library collection: OCIMY5_PLB cell viability assay (AID 1918988); conditions: OCI-MY5 myeloma viability, ATP luminescence, 48 h; series mostly up to 45.8 µM; also: nearly all actives have a fitted effect of over 65% in size; also: potency is read from the fitted curve at half-maximal effect
Outline: as §1

[7] = Quantitative High-Throughput drug screen in 47 multiple myeloma cell lines against the NCATS MIPE library collection: OPM1_PLB cell viability assay (AID 1918989); conditions: CellTiter-Glo, 48 h; series mostly up to 45.8 µM; also: nearly all actives have a fitted effect of over 40% in size; also: potency is read from the fitted curve at half-maximal effect
Outline: as §1

[8] = Quantitative High-Throughput drug screen in 47 multiple myeloma cell lines against the NCATS MIPE library collection: SKMM1_PLB cell viability assay (AID 1919863); conditions: SKMM1 myeloma viability, CellTiter-Glo ATP, 48 h; viability: hits give low values; also: nearly all actives have a fitted effect of over 35% in size; also: potency is read from the fitted curve at half-maximal effect
Outline: as §1

[9] = Quantitative High-Throughput drug screen in 47 multiple myeloma cell lines against the NCATS MIPE library collection: U266_ATCC cell viability assay (AID 1919864); conditions: U266 myeloma viability, CellTiter-Glo ATP luminescence, 48 h; series mostly up to 45.8 µM; also: nearly all actives have a fitted effect of over 35% in size; also: potency is read from the fitted curve at half-maximal effect
Outline: as §1

[10] = Quantitative High-Throughput drug screen in 47 multiple myeloma cell lines against the NCATS MIPE library collection: XG6_PLB cell viability assay (AID 1919865); conditions: XG6 myeloma viability, CellTiter-Glo ATP luminescence, 48 h; series mostly up to 45.8 µM; also: nearly all actives have a fitted effect of over 40% in size; also: potency is read from the fitted curve at half-maximal effect
Outline: as §1

[11] = Quantitative High-Throughput drug screen in 47 multiple myeloma cell lines against the NCATS MIPE library collection: XG1_PLB cell viability assay (AID 1919866); conditions: CellTiter-Glo ATP, 48 h; series mostly up to 45.8 µM; also: nearly all actives have a fitted effect of over 35% in size; also: potency is read from the fitted curve at half-maximal effect
Outline: as §1

[12] = Quantitative High-Throughput drug screen in 47 multiple myeloma cell lines against the NCATS MIPE library collection: PE2_PLB cell viability assay (AID 1919869); conditions: PE2_PLB myeloma cells viability, ATP luminescence, 48 h; series mostly up to 45.8 µM; also: nearly all actives have a fitted effect of over 35% in size; also: potency is read from the fitted curve at half-maximal effect
Outline: as §1

[13] = Quantitative High-Throughput drug screen in 47 multiple myeloma cell lines against the NCATS MIPE library collection: PCM6_Riken cell viability assay (AID 1919870); conditions: CellTiter-Glo ATP, 48 h; series mostly up to 45.8 µM; also: nearly all actives have a fitted effect of over 30% in size; also: potency is read from the fitted curve at half-maximal effect
Outline: as §1

[14] = Quantitative High-Throughput drug screen in 47 multiple myeloma cell lines against the NCATS MIPE library collection: RPMI8226_ATCC cell viability assay (AID 1919871); conditions: RPMI8226 myeloma viability, CellTiter-Glo ATP luminescence, 48 h; series mostly up to 45.8 µM; also: nearly all actives have a fitted effect of over 30% in size; also: potency is read from the fitted curve at half-maximal effect
Outline: as §1

[15] = Quantitative High-Throughput drug screen in 47 multiple myeloma cell lines against the NCATS MIPE library collection: OPM2_DSMZ cell viability assay (AID 1919872); conditions: OPM2 myeloma viability, CellTiter-Glo ATP luminescence, 48 h; series mostly up to 45.8 µM; also: nearly all actives have a fitted effect of over 30% in size; also: potency is read from the fitted curve at half-maximal effect
Outline: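 Approved and investigational drugs from MIPE 4.0 were added by pin tool to 500 cells per well. After 48 hours at 37C, ATP-based CellTiter-Glo luminescence indicated remaining viability.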

[16] = Quantitative High-Throughput drug screen in 47 multiple myeloma cell lines against the NCATS MIPE library collection: KMS11_JCRBsus cell viability assay (AID 1919873); conditions: KMS11 myeloma viability, CellTiter-Glo ATP luminescence, 48 h; series mostly up to 45.8 µM; also: nearly all actives have a fitted effect of over 50% in size; also: potency is read from the fitted curve at half-maximal effect
Outline: as §1

[17] = Quantitative High-Throughput drug screen in 47 multiple myeloma cell lines against the NCATS MIPE library collection: KMS28BM_JCRB cell viability assay (AID 1919874); conditions: CellTiter-Glo ATP, 48 h; series mostly up to 45.8 µM; also: nearly all actives have a fitted effect of over 35% in size; also: potency is read from the fitted curve at half-maximal effect
Outline: as §1

[18] = Quantitative High-Throughput drug screen in 47 multiple myeloma cell lines against the NCATS MIPE library collection: VP6_DJ cell viability assay (AID 1919867); conditions: ATP luminescence, 48 h; series mostly up to 45.8 µM; also: nearly all actives have a fitted effect of over 40% in size; also: potency is read from the fitted curve at half-maximal effect
Outline: as §1

[19] = Quantitative High-Throughput drug screen in 47 multiple myeloma cell lines against the NCATS MIPE library collection: UTMC2_PLB cell viability assay (AID 1919868); conditions: CellTiter-Glo ATP luminescence, 48 h; viability (% of DMSO control): at 45.8 µM (top of the series); also: nearly all actives have a fitted effect of over 55% in size
Outline: as §1

| Compound | Potency [1] | Potency [2] | Potency [3] | Potency [4] | Potency [5] | Potency [6] | Potency [7] | viability [8] [%] | Potency [9] | Potency [10] | Potency [11] | Potency [12] | Potency [13] | Potency [14] | Potency [15] | Potency [16] | Potency [17] | Potency [18] | Potency [8] | Potency [19] |
| --- | --- | --- | --- | --- | --- | --- | --- | --- | --- | --- | --- | --- | --- | --- | --- | --- | --- | --- | --- | --- |
| C1=C2CCCN[C@H]2[C@@H]2C[C@H]1[C@@H]1CCCCN1C2 | inactive | inactive | inactive | inactive | inactive | inactive | inactive | 99.4 | inactive | inactive | inactive | inactive | inactive | inactive | inactive | inactive | inactive |  |  |  |
| CC(C)(O)C=CC(=O)[C@](C)(O)[C@H]1[C@H](O)C[C@]2(C)[C@@H]3CC=C4[C@@H](C=C(O)C(=O)C4(C)C)[C@]3(C)C(=O)C[C@@]12C | 418 nM (active) | 1660 nM (active) | 20.9 nM (active) | 33.2 nM (active) | 23.5 nM (active) |  | 105 nM (active) |  | 526 nM (active) | 66.2 nM (active) | 41.8 nM (active) | 33.2 nM (active) | 29.6 nM (active) | 52.6 nM (active) | 132 nM (active) | 118 nM (active) | 166 nM (active) | 105 nM (active) |  |  |
| O=C1C=CC[C@@H]2[C@H]3CCCN4CCC[C@@H](CN12)[C@@H]34 | inactive | 16600 nM (active) | inactive | inactive |  | 2960 nM (active) |  |  | 16600 nM (active) |  | inactive |  |  |  | inactive | inactive |  |  |  |  |
| CC1=C(O)C(=O)C=C2C1=CC=C1[C@@]2(C)CC[C@@]2(C)[C@@H]3C[C@](C)(C(=O)O)CC[C@]3(C)CC[C@]12C | 833 nM (active) | 833 nM (active) | 662 nM (active) | 743 nM (active) | 296 nM (active) | 296 nM (active) | 743 nM (active) |  | 743 nM (active) | 743 nM (active) | 590 nM (active) | 743 nM (active) | 743 nM (active) | 1180 nM (active) | 833 nM (active) | 935 nM (active) | 833 nM (active) | 935 nM (active) |  |  |
| C[C@@H]1O[C@@H](O[C@@H]2C=C3CC[C@@H]4[C@@H](CC[C@]5(C)[C@H](c6ccc(=O)oc6)CC[C@@]45O)[C@@]3(C)CC2)[C@H](O)[C@H](O)[C@H]1O | 6.6 nM (active) | 16.6 nM (active) | 8.3 nM (active) | 33.2 nM (active) | 13.2 nM (active) |  | 29.6 nM (active) |  | 9.3 nM (active) | 16.6 nM (active) |  | 26.4 nM (active) | 9.3 nM (active) | 23.5 nM (active) | 9.3 nM (active) | 52.6 nM (active) | 8.3 nM (active) | 11.8 nM (active) |  |  |
| COCC1(CO)C(=O)C2CCN1CC2 (stereo not given) | 2640 nM (active) | 18700 nM (active) | 3320 nM (active) | 590 nM (active) | 469 nM (active) |  | 2090 nM (active) |  | 2960 nM (active) | 1660 nM (active) | 20900 nM (active) | 2960 nM (active) | 20900 nM (active) | 20900 nM (active) | 11800 nM (active) | 7430 nM (active) | 23500 nM (active) | 4180 nM (active) |  |  |
| O=c1[nH]c2ccccc2n1C1CCN(Cc2ccc(-c3[nH]c4cc5ncnc5cc4nc3-c3ccccc3)cc2)CC1 | 20900 nM (active) | 20900 nM (active) | 5900 nM (active) |  | 8330 nM (active) | 16600 nM (active) | 2640 nM (active) |  |  | 7430 nM (active) | 7430 nM (active) | 2350 nM (active) | 13200 nM (active) | 13200 nM (active) | 18700 nM (active) | 20900 nM (active) | 18700 nM (active) | 9350 nM (active) | 20900 nM (active) |  |
| CC(=Cc1csc(C)n1)[C@@H]1C[C@H]2O[C@@H]2CCC[C@H](C)[C@@H](O)[C@@H](C)C(=O)C(C)(C)[C@@H](O)CC(=O)O1 | inactive | inactive |  | inactive | inactive |  |  | 81.4 |  | inactive |  | inactive | inactive | inactive | inactive | inactive | inactive | inactive |  |  |
| O=S(=O)(F)Cc1ccccc1 | inactive | inactive |  | inactive |  | inactive | 13200 nM (active) |  |  | 743 nM (active) | 235 nM (active) | 105 nM (active) | 2640 nM (active) | inactive | inactive | inactive | inactive | inactive |  |  |
| CC(C)[C@]12O[C@@H]1[C@@H]1O[C@]13[C@]1(O[C@H]1C[C@@H]1C4=C(CC[C@@]13C)C(=O)OC4)[C@H]2O | inactive | inactive | inactive | inactive | inactive |  | inactive |  | inactive | inactive | inactive | inactive | inactive | inactive | inactive | inactive | inactive | inactive |  | inactive |

Reference: PubChem BioAssay (NCATS)
